# PubChem BioAssay (EPA / NIEHS)
# Inconclusive results are not listed. Calls of active or inactive are those of the source. Rule for the calls: active = hit-call score of the fitted dose curve at least 0.9, where 1 is the maximum; inconclusive = response in the unintended direction; inactive = score below 0.9.
# Experiment: ATG_XTT_Cytotoxicity: Cytotoxicity Assessment in the Attagene TRANS-FACTORIAL HepG2 Assay (AID 2283584)
# Method in brief: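 HepG2 human liver cells, transiently transfected with multiple GAL4-UAS reporter units, were dosed and read at 24 h by XTT as cell number. Loss of signal was fitted relative to DMSO negative control baseline.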
row,Compound,outcome
1,CC(=O)O[C@@H]1C[C@@H]2CC[C@@]1(C)C2(C)C,inactive
2,C=Cc1ccncc1,inactive
3,CCCCCCC(O)CCCCCCCCCCC(=O)O (stereo not given),inactive
4,CC/C=C\CC/C=C/CO,inactive
5,COc1ccc(COC(C)=O)cc1,inactive
6,COc1cccc(OC)c1O,inactive
7,O=C(Nc1ccc([N+](=O)[O-])cc1)Nc1ccc([N+](=O)[O-])cc1 (tested in a mixture with another compound),inactive
8,CCC(=O)OCCOc1ccccc1,inactive
9,CCCCCCCCCCCCS(=O)(=O)Cl,inactive
10,CCCCCCCCCCCC(=O)OCC(O)CO (stereo not given),inactive
11,CCCCCCCC/C=C\CCCCCCCC(=O)OCC,inactive
12,Nc1ccc(Cl)c([N+](=O)[O-])c1,inactive
13,CC=Cc1ccc(OCC)c(O)c1,inactive
14,CCCCCCC(=O)c1ccccc1,inactive
15,CS(=O)(=O)OCCCCOS(C)(=O)=O,inactive
16,CCNCCO,inactive
17,C=CC(C)C#N (stereo not given),inactive
18,CC=Cc1ccc(OC)c(OC)c1,inactive

row,Compound,outcome
1,CCCCCCC(C)Nc1ccc(Nc2ccccc2)cc1 (stereo not given),inactive
2,OC[C@H]1O[C@@H]2O[C@H]3[C@H](O)[C@@H](O)[C@@H](O[C@H]4[C@H](O)[C@@H](O)[C@@H](O[C@H]5[C@H](O)[C@@H](O)[C@@H](O[C@H]6[C@H](O)[C@@H](O)[C@@H](O[C@H]7[C@H](O)[C@@H](O)[C@@H](O[C@H]8[C@H](O)[C@@H](O)[C@@H](O[C@H]9[C@H](O)[C@@H](O)[C@@H](O[C@H]1[C@H](O)[C@H]2O)O[C@@H]9CO)O[C@@H]8CO)O[C@@H]7CO)O[C@@H]6CO)O[C@@H]5CO)O[C@@H]4CO)O[C@@H]3CO,inactive
3,COc1ccc(OC)c(N=Nc2c(O)ccc3ccccc23)c1,inactive
4,CCCCC(CC)COC(C)=O (stereo not given),inactive
5,CN(C)c1ccncc1,inactive
6,CC(C)(N=C=O)c1cccc(C(C)(C)N=C=O)c1,inactive
7,CCCCCCCCCC(=O)OC,inactive
8,O=C1OC(=O)c2c(Br)c(Br)c(Br)c(Br)c21,inactive
9,CCC1CCCCC1,inactive
10,CCN(CCC#N)c1ccc(N=Nc2ccc([N+](=O)[O-])cc2)cc1,inactive
11,COc1ccc(CCO)cc1,inactive
12,C=C(C)C1CC=C(C)C(=O)C1 (stereo not given),inactive
13,BrCc1cccc(Oc2ccccc2)c1,inactive
14,Nc1c(S(=O)(=O)O)cc(Br)c2c1C(=O)c1ccccc1C2=O,inactive
15,CC1(C)COCN1,inactive
16,C=CC(=C)CCCC(C)(C)OC(C)=O,inactive
17,C=Cc1ccc(C(C)(C)C)cc1,inactive
